Compounds with a hit are over-represented: about 12% of the library has one in this group of screens.
JMJD2A Tudor = JMJD2A Tudor domain (human) inhibition | 390,000 compounds, 4.4% hits | AID 504339 | Potency, µM (titrated, usually from 114 µM), for inactives: top-dose activity change, negative = inhibition, hits mostly inhibitors | AlphaScreen JMJD2A-Tudor / H3K4me3 peptide binding; further: on the % scale 0 is the no-effect control and ±100 the full control effect; nearly all actives have a fitted effect of over 50% in size
Sfp PPTase inh = Sfp phosphopantetheinyl transferase inhibition; Q9F4F7; Biochemical Sfp PPTase activity, qHTS; Potency, µM, inactives show largest response in the series, negative = inhibition, most hits filed as inhibitors; 310,000 compounds, 3.5% hits; AID 1490;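 further: the enzyme is Sfp with the accession as filed and its product quenches rhodamine fluorescence; 0% = enzyme reaction without inhibitor and -100% = no enzyme wells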
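Fluorescence-quenching assay: 15 nM Sfp-PPTase preincubated 15 min at room temperature with compound, then 5 uM rhodamine-CoA and 12.5 uM BHQ-2-labelled YbbR peptide added. Fluorescence (ex 525/em 598 nm) read at start and after 30 min; difference gives rate.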
HP1b chromo inh = inhibitors of HP1-beta chromodomain binding to methylated histone tails | AlphaScreen HP1-beta / biotin-H3K9me3 peptide binding | P83916 | 390,000 compounds, 0.56% hits | Potency, µM (doses to about 114 µM), for inactives: at the highest dose activity change, negative = inhibition, most hits filed as inhibitors; further: nearly all actives have a fitted effect of over 70% in size
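Compound inhibition of the preformed complex between 50 nM HP1-beta and 50 nM biotinylated H3K9me3 peptide was read by AlphaScreen. Buffer was PBS pH 7.4 with 0.01% Tween-20. Incubations ran 30 min at room temperature, with 10 ug/mL donor/acceptor beads.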
G9a block = inhibitors of human histone lysine methyltransferase G9a | Potency, µM (titrated, usually from 102 µM), for the others: top-dose activity, negative = inhibition, usual class: inhibitors | 350,000 compounds, 8.8% hits | G9a H3K9 monomethylation, AlphaScreen, 2 h; further: on the % scale 0 is the no-effect control and ±100 the full control effect; nearly all actives have a fitted effect of over 75% in size
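Methyltransferase reactions run at room temperature for 2 h (20 nM enzyme, 500 nM biotin-H3K9 peptide, 20 uM SAM) after a 15 min compound preincubation; product detected by AlphaScreen beads and anti-H3K9me1 antibody.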
PLK1 PBD inh = PLK1 (human) polo-box domain binding inhibition. P53350. 360,000 compounds, 2.8% hits. Plk1 PBD binding of FITC phosphopeptide, fluorescence polarization. AID 720504. Potency, µM, for the others: max response, negative = inhibition, actives largely listed as inhibitors; further: series mostly up to about 57 µM; on the % scale 0 is the no-effect control and ±100 the full control effect; nearly all actives have a fitted effect of over 65% in size
BAZ2B inh = inhibitors of human BAZ2B bromodomain. AID 504333. Q9UIF8. 360,000 compounds, 4.4% hits. Potency, µM (doses to about 114 µM), without a hit: at the highest dose activity change, negative = inhibition, most hits filed as inhibitors. AlphaScreen BAZ2B-H3K14Ac peptide displacement; further: on the % scale 0 is the no-effect control and ±100 the full control effect; nearly all actives have a fitted effect of over 60% in size
Target sequence (Q9UIF8 whole entry, looked up): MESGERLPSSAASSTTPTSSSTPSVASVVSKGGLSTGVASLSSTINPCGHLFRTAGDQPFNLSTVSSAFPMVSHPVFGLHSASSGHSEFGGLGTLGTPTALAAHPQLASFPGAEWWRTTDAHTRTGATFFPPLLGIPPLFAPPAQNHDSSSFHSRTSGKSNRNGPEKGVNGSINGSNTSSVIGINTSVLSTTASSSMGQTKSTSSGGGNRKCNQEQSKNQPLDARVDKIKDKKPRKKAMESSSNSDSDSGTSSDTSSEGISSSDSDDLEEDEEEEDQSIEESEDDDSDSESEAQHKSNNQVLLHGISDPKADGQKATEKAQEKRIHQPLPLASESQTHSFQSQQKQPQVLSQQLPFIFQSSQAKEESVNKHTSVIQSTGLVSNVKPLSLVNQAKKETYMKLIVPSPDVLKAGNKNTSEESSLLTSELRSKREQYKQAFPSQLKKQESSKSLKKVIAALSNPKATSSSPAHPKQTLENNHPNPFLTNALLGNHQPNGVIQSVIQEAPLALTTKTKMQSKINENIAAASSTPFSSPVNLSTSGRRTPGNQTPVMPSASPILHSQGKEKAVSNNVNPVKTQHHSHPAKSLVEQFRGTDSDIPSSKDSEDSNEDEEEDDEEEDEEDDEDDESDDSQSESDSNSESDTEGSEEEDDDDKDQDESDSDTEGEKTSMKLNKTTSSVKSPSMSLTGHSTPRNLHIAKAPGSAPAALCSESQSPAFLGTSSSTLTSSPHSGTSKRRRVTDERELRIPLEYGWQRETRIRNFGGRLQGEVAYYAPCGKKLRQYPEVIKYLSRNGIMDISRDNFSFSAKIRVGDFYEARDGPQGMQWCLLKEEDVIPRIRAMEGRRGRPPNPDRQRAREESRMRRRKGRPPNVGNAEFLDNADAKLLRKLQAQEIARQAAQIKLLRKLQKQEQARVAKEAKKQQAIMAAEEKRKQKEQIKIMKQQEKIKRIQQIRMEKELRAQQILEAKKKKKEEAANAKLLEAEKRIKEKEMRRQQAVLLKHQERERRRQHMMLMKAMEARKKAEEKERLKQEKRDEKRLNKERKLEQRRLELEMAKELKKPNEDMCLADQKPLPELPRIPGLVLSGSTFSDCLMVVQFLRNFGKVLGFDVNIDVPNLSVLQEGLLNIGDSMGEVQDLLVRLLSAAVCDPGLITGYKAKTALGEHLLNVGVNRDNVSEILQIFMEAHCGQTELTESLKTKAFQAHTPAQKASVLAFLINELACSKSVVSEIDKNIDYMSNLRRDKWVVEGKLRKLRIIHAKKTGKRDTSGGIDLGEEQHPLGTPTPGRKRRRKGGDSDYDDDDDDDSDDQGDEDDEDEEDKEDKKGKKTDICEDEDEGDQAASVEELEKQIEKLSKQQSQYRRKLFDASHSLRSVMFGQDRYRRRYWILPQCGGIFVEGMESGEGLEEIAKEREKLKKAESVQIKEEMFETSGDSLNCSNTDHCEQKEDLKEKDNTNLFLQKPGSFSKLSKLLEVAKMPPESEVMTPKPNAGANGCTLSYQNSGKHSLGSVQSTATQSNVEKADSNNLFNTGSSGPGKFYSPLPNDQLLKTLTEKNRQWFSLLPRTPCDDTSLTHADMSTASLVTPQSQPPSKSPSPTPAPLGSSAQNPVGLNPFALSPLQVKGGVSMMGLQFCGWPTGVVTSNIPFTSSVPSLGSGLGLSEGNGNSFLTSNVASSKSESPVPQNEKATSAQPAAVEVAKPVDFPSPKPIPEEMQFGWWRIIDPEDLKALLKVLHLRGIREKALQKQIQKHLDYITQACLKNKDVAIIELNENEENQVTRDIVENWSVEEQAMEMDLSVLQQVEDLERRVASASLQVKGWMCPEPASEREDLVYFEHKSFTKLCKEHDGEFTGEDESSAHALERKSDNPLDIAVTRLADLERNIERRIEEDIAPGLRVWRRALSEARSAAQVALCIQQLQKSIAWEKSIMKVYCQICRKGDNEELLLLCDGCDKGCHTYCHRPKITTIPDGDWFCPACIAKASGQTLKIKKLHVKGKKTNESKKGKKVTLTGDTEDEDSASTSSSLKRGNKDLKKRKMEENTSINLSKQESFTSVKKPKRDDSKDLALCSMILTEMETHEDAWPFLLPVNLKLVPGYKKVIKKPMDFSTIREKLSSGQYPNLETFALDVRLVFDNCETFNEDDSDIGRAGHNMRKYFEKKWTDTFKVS
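Inhibition is scored as reduced AlphaScreen emission. The BAZ2B/b-H3(5-23)K14Ac complex (50 nM each) in PBS pH 7.4, 0.01% Tween-20 meets compound (up to 110 uM) for 30 min at RT before bead addition.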
Starred values were filed as active, the others as inactive; ? = inconclusive; . = no result shown; [ ] = dose if it differs, or a comment. The call rests on the fitted dose curve; in most records, active means well fitted curve in the direction sought with a large enough effect; inconclusive means small, poorly fitted or top-dose-only effect, or another doubt; inactive means no such curve, though single readings can be large; an effect the other way counts as inactive or inconclusive. Potency means the concentration at half of the fitted maximal effect.

SMILES	JMJD2A Tudor	Sfp PPTase inh	HP1b chromo inh	G9a block	PLK1 PBD inh	BAZ2B inh
O=[N+]([O-])c1cccc(-c2ccc(C(=S)N3CCN(c4ccc(F)cc4)CC3)o2)c1	?	-4%	?	?	-15%	35µM*
CCN(CC)c1ccc(/C=N/Nc2cccc(C)c2)c(O)c1	40µM*	?	18µM*	1.4µM*	?	50µM*
O=C(CN1C(=O)C(=O)N(Cc2ccco2)C1=O)c1c[nH]c2ccccc12	-21%	?	18%	50µM*	27µM*	-12%
COc1cccc(OC)c1-c1cc(C(=O)NC2(C(=O)O)C3CC4CC(C3)CC2C4)nn1-c1ccc(C(=O)N(C)CCCN(C)C)cc1C(C)C (stereo unspecified)	.	-11%	.	.	.	.
Cc1cccc2sc(=S)[nH]c12	.	.	.	.	21µM*	.
COc1ccc(CCNC(=O)CSCC(=O)Nc2ccccc2)cc1OC	-15%	6%	15%	.	-13%	-4%
O=C(NCN1CCOCC1)c1cnccn1	-16%	9%	26%	-1%	2%	-3%
Cn1c(SCC(=O)N2CC(=O)Nc3ccccc32)nc2ccccc2c1=O	6%	.	38%	22%[12.7 µM]	-15%	9%
O=C(O)c1cccc2c1/C(=N/O)c1ccccc1-2	-15%	.	11%	.	-12%	.
O=C(CSc1nnc(-c2ccncc2)n1-c1ccccc1)N1CCN(c2ccc(Cl)cc2)CC1	-8%	18%	-3%	28µM*	1%	3%
CC(=O)Nc1ccc(-c2nnc3n(CC(C)C)c(=O)c4ccccc4n23)cc1	?	.	6%	?	.	-38%
CCOC(=O)CSc1nnc(-c2ccoc2C)n1-c1ccc(OCC)cc1	-27%	56µM*	-7%	?	-14%	-33%
CC(=O)Oc1cc2oc(=O)cc(C)c2cc1OC(C)=O	-34%	79µM*	26%	0.5µM*	-14%	50µM*
CC12CC(c3ccccc3O1)N(C(=O)c1ccco1)C(=S)N2c1ccccc1 (stereo unspecified)	-28%	-7%	-1%	40µM*	-2%	?
COc1ccc(NC(=O)COCc2cc(-c3cccs3)on2)cc1	-8%	.	20%	-3%[59 µM]	.	5%
Cc1nc(SCc2ccc(OCCC(C)C)cc2)n[nH]1	-15%	6%	29%	50µM*	-6%	-15%
CCOc1cc(/C=C/C(=O)O)ccc1OCCO	35µM*	-4%	4%	8%	27µM*	-13%
CCOc1ccc(S(=O)(=O)NCC(=O)NC2CCCCC2)cc1	0%	.	28%	17%[59 µM]	-9%	-8%
CCOC(=O)c1c(NC(=O)Cc2cccs2)sc(C)c1C	-9%	20µM*	60%	-15%[12.7 µM]	-11%	-34%
O=C(COc1ccccc1)Nc1nn[nH]n1	79µM*	-1%	33%	?	-5%	79µM*
COC(=O)C1=C(C(=O)OC)C(c2cc(Cl)ccc2O)c2sc(=O)[nH]c2S1 (stereo unspecified)	?	79µM*	-24%	7.9µM*	9.5µM*	?
COc1ccc(NC(=O)CSC2=Nc3ccccc3C3=NC(CCC(=O)NCc4cccs4)C(=O)N23)cc1 (stereo unspecified)	-12%	.	19%	9%[59 µM]	.	-12%
CCCN(CCC)C(=O)Cn1c(=O)n(-c2cccc(C(F)(F)F)c2)c(=O)c2c(C)c(C)sc21	-5%	.	37%	-17%[59 µM]	.	3%
CCOC(=O)CSc1nc(N)c(C#N)c(-c2ccc(OC)cc2)c1C#N	6%	-12%	58%	50µM*	-20%	7%
CC(C)Nc1nc(Cl)nc(NN(C)c2nc(N(C)C)nc(N(C)C)n2)n1	-22%	-11%	21%	-5%[59 µM]	-15%	-2%
SMILES	JMJD2A Tudor	Sfp PPTase inh	HP1b chromo inh	G9a block	PLK1 PBD inh	BAZ2B inh
COc1ccc(C(CNC(=O)c2cc(S(=O)(=O)N3CCN(c4ccccc4)CC3)ccc2Cl)N(C)C)cc1 (stereo unspecified)	?	.	0%	.	4%	.
CC1=C(C(=O)N2CCOCC2)C(c2ccc(C)cc2)NC(=S)N1 (stereo unspecified)	-16%	50µM*	32%	40µM*	-19%	-2%
Cc1cc(=O)n(Cc2ccc(Br)cc2F)c2c1c(C)nn2-c1ccccc1	15%	.	65%	31%[59 µM]	.	5%
Cc1ccc(/C=C/c2onc(C)c2S(=O)(=O)N2CCC(C(=O)N3CCN(c4ccccc4F)CC3)CC2)cc1	-28%	.	27%[57 µM]	-3%[59 µM]	.	-4%
O=S(=O)(c1cccc(C(F)(F)F)c1)N1CCN(CC(O)COCc2ccccc2)CC1 (stereo unspecified)	13µM*	.	?	.	-3%	.
Cc1noc(C)c1S(=O)(=O)Nc1ccc(C(=O)Nc2ccc(Br)cc2)cc1	-25%	.	-8%	-21%[59 µM]	.	.
COc1ccccc1/C=N/NC(=O)CNC(=O)c1ccccc1	-13%[11.4 µM]	9%	42%	43%[59 µM]	-10%	0%
Fc1ccc(-c2n[nH]c(=S)n2CC2CCCO2)cc1 (stereo unspecified)	-4%[11.4 µM]	-26%	6%	2.8µM*	-20%	-37%
Cc1cc(C)n2cc(CSc3nnnn3-c3ccccc3)nc2n1	-10%[57.1 µM]	4%	40%	-35%[59 µM]	-9%	-31%
CCCOc1ccc(C(=O)Nc2ccc3oc(-c4ccc(N(C)C)cc4)nc3c2)cc1	-15%	.	20%	-19%[59 µM]	.	-1%
COc1ccc(/C(O)=C2\C(=O)C(=O)N(Cc3ccco3)C2c2cc(OC)ccc2OC)cc1 (stereo unspecified)	89µM*	?	3%	-81%[59 µM]	0%	?
COc1cccc(C=Nc2cc(C)on2)c1O	-11%[57.1 µM]	-15%	59%	?	-25%	-1%
CC(=O)Nc1sc(N/N=C\c2cccc(Cl)c2)nc1-c1cccs1	?	-4%	?	10µM*	?	-32%
Cc1ccc2nsnc2c1S(=O)(=O)Nc1cccc2nsnc12	-23%	-9%	15%	45µM*	-10%	-38%
NC(=S)Nc1ccc(C(F)(F)F)cc1Cl	-4%	4%	8%	7%	-4%	-4%
CCc1ccc2occ(CC(=O)Nc3sc4c(c3C(=O)NCCOC)CCCC4)c2c1	-34%	.	31%	7%[59 µM]	.	-3%
CCCCCCn1c(SCC#N)nc2ccccc2c1=O	15%[57.1 µM]	.	60%[57 µM]	.	.	.
Cc1cccc(S(=O)(=O)NNC(=O)Cc2cccn2C)c1	40µM*	12%	-30%	50µM*	27µM*	-28%
Fc1ccc(CNc2ccc(CNc3ncn[nH]3)cc2)cc1	-30%	6%	5%	8%	-1%	-32%
